According to PubChem BioAssay:
Calls of active or inactive are those of the source.

What was measured:
[1] = binders of probe aFSTL3 on microarray, primary screen, stem cell growth factor project, biochemical, small-molecule microarray, fluorescence 635/667 (AID 1064); details: higher = more signal;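 also: measures binding of the biotinylated anti-FSTL3 antibody to printed compounds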
[2] = binders from COS7 lysate, DM2A8 probe, primary screen, torsin A project, cell lysate, small-molecule microarray, fluorescence 635/667 (AID 1065); details: higher = more signal, COS7 lysate expressing mutant human TOR1A
[3] = binders of probe aFGF2 on microarray, primary screen, stem cell growth factor project, biochemical, small-molecule microarray, fluorescence 635/667 (AID 1067); details: higher = more signal;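 also: measures binding of biotinylated aFGF2 protein to printed compounds on slides; z-score merges feature fluorescence and signal-to-noise across triplicate slides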
[4] = binders of probe aFGF10 on microarray, primary screen, stem cell growth factor project, biochemical, small-molecule microarray, fluorescence 635/667 (AID 1071); details: higher = more signal;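 also: score merges 667 nm spot intensity and signal to noise from triplicate slides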
[5] = target: Neurogenic locus notch homolog protein 2 (Homo sapiens) (UniProt Q04721); assay: Notch2 binders on small-molecule microarrays, primary screen, biochemical, small-molecule microarray, 635 nm fluorescence, stem cell growth factors (AID 1073); details: Notch2 binding, higher = more signal
[6] = target: Pro-neuregulin-1, membrane-bound isoform (Homo sapiens) (UniProt Q02297); assay: NRG1 binders on small-molecule microarrays, primary screen, psychiatric disease protein project, biochemical, small-molecule microarray, fluorescence 635/667 (AID 1075); details: NRG1 binding, 635 nm fluorescence, higher = more signal;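 also: score combines 667 nm spot fluorescence with signal to noise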
Chain of Pro-neuregulin-1, membrane-bound isoform (Homo sapiens) (Q02297 whole entry, looked up, the tested form may be a part, canonical isoform): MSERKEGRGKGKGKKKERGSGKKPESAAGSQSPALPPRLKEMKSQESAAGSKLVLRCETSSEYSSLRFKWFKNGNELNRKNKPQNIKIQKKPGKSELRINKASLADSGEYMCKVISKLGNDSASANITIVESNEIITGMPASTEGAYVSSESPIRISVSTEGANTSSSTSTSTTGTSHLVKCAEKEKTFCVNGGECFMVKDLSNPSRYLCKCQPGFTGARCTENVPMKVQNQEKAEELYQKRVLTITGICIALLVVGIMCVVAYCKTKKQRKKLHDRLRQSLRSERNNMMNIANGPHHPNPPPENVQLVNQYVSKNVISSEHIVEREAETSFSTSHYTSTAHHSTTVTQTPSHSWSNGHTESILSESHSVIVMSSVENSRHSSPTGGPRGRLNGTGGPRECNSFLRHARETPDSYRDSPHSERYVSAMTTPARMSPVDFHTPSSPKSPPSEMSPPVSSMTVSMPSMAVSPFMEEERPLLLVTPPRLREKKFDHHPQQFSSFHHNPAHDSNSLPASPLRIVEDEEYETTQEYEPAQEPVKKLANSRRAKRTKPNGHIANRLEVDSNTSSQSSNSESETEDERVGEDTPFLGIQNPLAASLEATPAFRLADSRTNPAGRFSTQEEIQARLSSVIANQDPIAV

[7] = system: Neuregulin-1 EGF-like domain; assay: binders of neuregulin-1 EGF-like domain, primary screen, biochemical, small-molecule microarray, 635 nm fluorescence (AID 1081); details: small-molecule microarray binding, higher = more signal;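 also: binding of the protein to compounds printed on small-molecule microarray slides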
[8] = FRG1 promoter luciferase signal modulators, primary screen, FRG1 inhibition for FSHD, cell-based, C2C12 myotubes, firefly/Renilla luciferase, luminescence (AID 1084); details: higher = more signal, called active from +8 up or from −8 down
[9] = binders of probe aFST on microarray, primary screen, stem cell growth factor project, biochemical, small-molecule microarray, fluorescence 635/667 (AID 1086); details: higher = more signal;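 also: score merges 667 nm fluorescence with signal-to-noise of each printed compound spot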
[10] = binders of probe aHhip on microarray, primary screen, stem cell growth factor project, biochemical, small-molecule microarray, fluorescence 635/667 (AID 1087); details: higher = more signal;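 also: score merges spot fluorescence at 667nm with spot signal to noise ratio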
[11] = system: PRMT1 (protein arginine N-methyltransferase 1); assay: PRMT1 binders on small-molecule microarrays, primary screen, biochemical, small-molecule microarray, 635 nm fluorescence (AID 1088); details: small-molecule microarray binding, higher = more signal;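 also: binding of Prmt1 protein to compounds spotted on small-molecule microarray slides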
[12] = yeast growth modulation, basal conditions, primary screen, YJM789 clinical isolate, OD600, 24 h (AID 1089);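 also: growth of clinical yeast isolate S. cerevisiae YJM 789 seeded 1000 cells per well; test concentration not given here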; details: S. cerevisiae YJM789 growth, higher = more signal, called active from +8 up or from −8 down
[13] = fission yeast growth modulation, primary screen, strain 972, OD600, 24 h, no modulator (AID 1090);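 also: basal condition with compound alone and no growth modifier present; test concentration not given here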; details: S. pombe 972 growth, higher = more signal, called active from +8 up or from −8 down
[14] = S. cerevisiae growth modulation with rapamycin, primary screen, strain BY4716, OD600, 96 h (AID 1091); details: higher = more signal, called active from +8 up or from −8 down; also: test concentration not given here
[15] = target: Torsin-1A-interacting protein 2 (Homo sapiens) (UniProt Q8NFQ8); assay: LULL1 binders on small-molecule microarray, primary screen, cell lysate, human LULL1 lysate, 635/667 nm fluorescence (AID 1092); details: hLULL1 lysate binding, 635 nm fluorescence, higher = more signal;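 also: probe is lysate of COS7 cells overexpressing human LULL1; score merges per-feature 667 nm fluorescence with signal-to-noise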
Chain of Torsin-1A-interacting protein 2 (Homo sapiens) (Q8NFQ8 whole entry, looked up): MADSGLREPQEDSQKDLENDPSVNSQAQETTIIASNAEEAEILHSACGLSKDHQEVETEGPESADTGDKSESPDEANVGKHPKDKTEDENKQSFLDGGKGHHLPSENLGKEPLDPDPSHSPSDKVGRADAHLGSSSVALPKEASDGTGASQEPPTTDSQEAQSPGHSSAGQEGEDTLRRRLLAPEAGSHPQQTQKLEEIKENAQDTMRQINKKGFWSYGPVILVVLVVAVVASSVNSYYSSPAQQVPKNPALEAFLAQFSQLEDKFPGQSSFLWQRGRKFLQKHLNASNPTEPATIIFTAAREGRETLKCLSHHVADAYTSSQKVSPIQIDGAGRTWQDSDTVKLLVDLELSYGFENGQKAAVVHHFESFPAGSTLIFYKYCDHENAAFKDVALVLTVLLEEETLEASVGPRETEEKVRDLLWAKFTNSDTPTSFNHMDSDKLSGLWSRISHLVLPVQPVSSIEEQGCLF

[16] = E. coli growth modulation, two-sided OD650, primary screen, E. coli filamentation project, strain DRC41, 24 h (AID 1093); details: OD650, 24 h, higher = more signal, called active from +8 up or from −8 down;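 also: MC1000 strain lacking acrAB efflux and sulA so SOS filamentation is blocked; test concentration not given here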
[17] = small-molecule microarray binders of probe aLefty2, primary screen, biochemical, biotinylated probe, 635/667 nm fluorescence (AID 1094); details: higher = more signal;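 also: score merges spot fluorescence near 667 nm with spot signal-to-noise ratio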
[18] = system: Noggin (protein binding on small-molecule microarray); assay: Noggin binders on small-molecule microarray, primary screen, biochemical, 635/667 nm fluorescence (AID 1095); details: 635 nm fluorescence, higher = more signal;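 also: score merges 667 nm feature fluorescence with signal to noise over triplicate slides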
[19] = target: Neurogenic locus notch homolog protein 3 (Homo sapiens) (UniProt Q9UM47); assay: NOTCH3 binders on small-molecule microarray, primary screen, biochemical, 635/667 nm fluorescence (AID 1096); details: NOTCH3 binding, 635 nm fluorescence, higher = more signal
Chain of Neurogenic locus notch homolog protein 3 (Homo sapiens) (Q9UM47 whole entry, looked up): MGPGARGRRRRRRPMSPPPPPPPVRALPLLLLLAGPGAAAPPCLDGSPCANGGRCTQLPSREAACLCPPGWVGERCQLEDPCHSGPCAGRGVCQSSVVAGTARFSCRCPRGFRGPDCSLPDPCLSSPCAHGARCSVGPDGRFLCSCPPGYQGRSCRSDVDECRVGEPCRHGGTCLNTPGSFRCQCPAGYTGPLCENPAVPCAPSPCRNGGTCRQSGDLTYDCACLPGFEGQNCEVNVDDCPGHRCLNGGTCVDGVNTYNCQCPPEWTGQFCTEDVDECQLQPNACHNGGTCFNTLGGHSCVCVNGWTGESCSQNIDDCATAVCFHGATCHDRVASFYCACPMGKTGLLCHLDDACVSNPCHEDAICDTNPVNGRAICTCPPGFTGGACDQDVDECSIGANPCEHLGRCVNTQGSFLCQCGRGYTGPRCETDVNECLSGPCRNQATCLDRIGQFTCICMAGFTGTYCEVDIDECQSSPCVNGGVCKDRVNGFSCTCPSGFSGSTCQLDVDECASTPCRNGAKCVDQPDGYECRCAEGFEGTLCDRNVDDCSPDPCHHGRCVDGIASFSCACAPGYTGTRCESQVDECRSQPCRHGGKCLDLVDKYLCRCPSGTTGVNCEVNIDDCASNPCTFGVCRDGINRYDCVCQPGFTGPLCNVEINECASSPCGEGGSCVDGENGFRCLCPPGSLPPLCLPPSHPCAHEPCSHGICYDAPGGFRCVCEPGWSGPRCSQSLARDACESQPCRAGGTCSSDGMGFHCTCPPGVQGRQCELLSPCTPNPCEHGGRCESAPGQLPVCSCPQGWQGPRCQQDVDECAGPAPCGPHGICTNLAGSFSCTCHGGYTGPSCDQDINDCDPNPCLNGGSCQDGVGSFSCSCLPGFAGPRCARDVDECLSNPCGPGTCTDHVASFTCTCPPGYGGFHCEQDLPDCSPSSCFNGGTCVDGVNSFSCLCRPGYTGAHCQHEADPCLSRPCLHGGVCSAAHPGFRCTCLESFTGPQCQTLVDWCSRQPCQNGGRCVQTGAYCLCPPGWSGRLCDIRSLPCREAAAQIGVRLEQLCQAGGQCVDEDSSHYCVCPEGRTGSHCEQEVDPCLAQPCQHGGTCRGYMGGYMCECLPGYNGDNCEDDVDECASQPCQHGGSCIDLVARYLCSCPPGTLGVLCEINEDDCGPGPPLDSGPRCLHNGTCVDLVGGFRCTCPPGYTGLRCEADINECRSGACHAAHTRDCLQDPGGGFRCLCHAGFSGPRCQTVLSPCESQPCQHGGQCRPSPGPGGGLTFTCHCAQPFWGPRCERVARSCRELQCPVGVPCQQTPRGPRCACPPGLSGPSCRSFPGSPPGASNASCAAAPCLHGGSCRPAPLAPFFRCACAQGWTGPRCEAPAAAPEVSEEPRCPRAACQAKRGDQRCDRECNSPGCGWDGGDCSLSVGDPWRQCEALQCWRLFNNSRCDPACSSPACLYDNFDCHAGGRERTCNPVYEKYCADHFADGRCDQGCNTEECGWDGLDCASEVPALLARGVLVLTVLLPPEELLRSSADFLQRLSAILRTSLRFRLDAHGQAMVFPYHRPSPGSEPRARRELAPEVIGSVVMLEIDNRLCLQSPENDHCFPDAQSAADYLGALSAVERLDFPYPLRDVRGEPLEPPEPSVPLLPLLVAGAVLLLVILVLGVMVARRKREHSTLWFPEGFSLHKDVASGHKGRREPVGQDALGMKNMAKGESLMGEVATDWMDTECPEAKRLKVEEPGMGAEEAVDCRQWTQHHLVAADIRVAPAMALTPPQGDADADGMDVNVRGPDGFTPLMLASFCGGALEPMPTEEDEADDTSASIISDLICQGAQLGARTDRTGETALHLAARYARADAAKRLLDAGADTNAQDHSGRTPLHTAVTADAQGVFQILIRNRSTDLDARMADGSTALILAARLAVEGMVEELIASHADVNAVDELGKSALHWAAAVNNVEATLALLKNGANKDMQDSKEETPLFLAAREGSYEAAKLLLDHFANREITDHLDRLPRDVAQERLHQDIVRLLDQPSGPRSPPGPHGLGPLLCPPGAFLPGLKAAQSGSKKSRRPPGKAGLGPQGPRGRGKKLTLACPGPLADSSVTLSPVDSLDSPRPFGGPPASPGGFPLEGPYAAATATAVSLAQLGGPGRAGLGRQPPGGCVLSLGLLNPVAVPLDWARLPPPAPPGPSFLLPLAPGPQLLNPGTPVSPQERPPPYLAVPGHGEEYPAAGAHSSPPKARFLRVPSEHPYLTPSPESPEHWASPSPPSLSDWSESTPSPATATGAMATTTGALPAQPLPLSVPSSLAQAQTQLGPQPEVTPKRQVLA

[20] = small-molecule microarray binders of probe aEGFR, primary screen, biochemical, biotinylated probe, 635/667 nm fluorescence (AID 1097); details: higher = more signal;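 also: probe is a biotinylated anti-EGFR antibody binding compounds printed on slides; score combines fluorescence near 667 nm and signal to noise of each spot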

Structure (SMILES)	composite z-score [1]	composite z-score [2]	composite z-score [3]	composite z-score [4]	composite z-score [5]	composite z-score [6]	composite z-score [7]	z-score [8]	composite z-score [9]	composite z-score [10]	composite z-score [11]	z-score [12]	z-score [13]	z-score [14]	composite z-score [15]	z-score [16]	composite z-score [17]	composite z-score [18]	composite z-score [19]	composite z-score [20]
O=C1O[C@@H](c2ccccc2)[C@@H](c2ccccc2)N2[C@@H](c3ccc(O)cc3)[C@]3(C(=O)Nc4ccc(C#CC5(O)CCCCCC5)cc43)[C@@H](C(=O)N3CCN(c4ncccn4)CC3)[C@H]12	-0.381	0.0262	0.0011	0.349	0.609	1.6	1.22	-0.0311 (inactive)	0.204	-0.0994	1.34	0.979 (inactive)	0.37 (inactive)	0.924 (inactive)	2.75	1.52 (inactive)	-0.114	0.864	0.886	-0.0399
COCCCNC(=O)[C@@H]1c2ccccc2C(=O)N(Cc2cc(F)cc(C(F)(F)F)c2)[C@H]1c1ccc(CO)cc1	0.211	-0.303	-0.233	-0.535	-0.984	-0.676	0.716	0.154 (inactive)	-0.395	-0.134	-0.444	-0.359 (inactive)	-0.555 (inactive)	-0.703 (inactive)	0.0519	0.526 (inactive)	-0.016	-0.902	-1.26	-0.207
CC[C@@H]1[C@@H]2C3C(=O)N(CC)C(=O)C3CC(=O)[C@@H]2[C@H](c2ccc(C)cc2)N1S(=O)(=O)c1ccc(C)cc1 (stereo not given in full)	-0.38	0.0428	0.161	0.383	1.56	1.37	1.1	-1.04 (inactive)	0.635	-0.19	1.29	-2.69 (inactive)	0.321 (inactive)	0.336 (inactive)	3.3	0.957 (inactive)	-0.128	0.381	0.919	-0.0371
COC(=O)[C@@]1(Cc2ccc(OC)cc2)[C@H]2c3cc(C(=O)N(C)C)n(CCF)c3C[C@H]2CN1C(=O)c1ccccc1	0.999	0.245	0.0398	0.419	1.66	1.97	1.33	-1.11 (inactive)	0.98	0.31	0.574	0.215 (inactive)	1.25 (inactive)	0.167 (inactive)	3.24	-0.0418 (inactive)	0.411	0.296	1.02	0.0986
COC(=O)[C@@]1(Cc2ccc(F)cc2)[C@H]2c3cc(C(=O)N4CCCC4)n(Cc4ccccc4)c3C[C@H]2CN1C(=O)c1ccccc1	0.106	-0.663	0.0451	0.19	1.56	1.83	1.12	1.2 (inactive)	1.23	0.0578	-0.101	-0.136 (inactive)	1.31 (inactive)	1.24 (inactive)	3.22	0.21 (inactive)	0.391	-0.486	0.783	0.0953
CC(C)N1C(=O)c2ccccc2[C@](C)(C(=O)O)[C@@H]1c1ccc(CO)cc1	0.513	-0.671	-0.0255	-0.0804	-0.663	0.752	-0.0487	0.726 (inactive)	0.112	-0.0708	-0.0681	-0.0219 (inactive)	-0.751 (inactive)	-1.16 (inactive)	1.32	-0.156 (inactive)	-0.0395	-0.615	-0.356	-0.256
CC(=O)NCCCC[C@@H]1NC(=O)[C@H]2C[C@@H](C(=O)NCCCCCN)[C@@H](c3cccc(OCCO)c3)N2C1=O	-0.0485	0.107	0.0661	0.792	0.831	1.09	0.581	-0.549 (inactive)	0.547	0.758	0.907	-1.51 (inactive)	-0.0234 (inactive)	-0.883 (inactive)	2.23	1.56 (inactive)	-0.097	0.559	0.275	-0.0155
NC(=O)NCC#Cc1ccc2c(c1)[C@]1(C(=O)N2)[C@H](c2ccc(OCCO)cc2)N2[C@H](c3ccccc3)[C@H](c3ccccc3)OC(=O)[C@H]2[C@@H]1C(=O)N1CCN(c2ncccn2)CC1	-0.584	0.936	-0.0767	0.766	0.0776	0.29	-0.178	0.565 (inactive)	-0.194	-0.0564	1.34	1.77 (inactive)	0.494 (inactive)	4.43 (inactive)	1.6	1.31 (inactive)	-0.0933	1.63	0.772	-0.15
CCCCCCCCCCC(O)C1C=CC2C(=O)NC(=O)C2N1Nc1ccccn1 (stereo not given)	0.444	-1.14	-0.0899	-0.417	0.439	1	0.852	1.06 (inactive)	0.0124	-0.236	-0.19	-20 (active)	-16.2 (active)	-2.6 (inactive)	1.78	-15.5 (active)	-0.0654	-0.894	0.243	-0.14
C=CC[C@@]1(C(=O)NCC(O)CO)N=C(c2ccc(OCCCO)cc2)O[C@@H]1c1ccccc1 (stereo not given in full)	1.49	2.09	0.255	0.44	-0.565	1.64	0.845	-1.09 (inactive)	0.872	0.108	1.4	-0.646 (inactive)	-1.17 (inactive)	-1.12 (inactive)	3.12	0.727 (inactive)	0.344	0.315	0.0815	0.168
COCCCNC(=O)[C@]1(CCS(=O)(=O)c2ccccc2)N=C(c2ccc(OCCCO)cc2)O[C@@H]1c1ccccc1	-0.0225	1.05	0.124	0.786	1.57	2.12	1.22	-1.91 (inactive)	1.26	-0.166	1.54	-0.575 (inactive)	0.127 (inactive)	0.0389 (inactive)	3.74	0.697 (inactive)	0.255	0.712	1.11	0.141
COc1ccc(C(=O)Nc2ccc(CN3C(=O)[C@]4(O[C@H](CCn5cc([C@H](O)c6ccccc6)nn5)[C@@H]([Si](C)(C)c5ccc(OC)cc5)[C@@H]4C)c4ccccc43)cc2)cc1	0.804	0.0963	-0.172	-0.161	-0.284	0.178	0.923	-0.855 (inactive)	0.198	-0.0994	0.466	-0.0933 (inactive)	-0.262 (inactive)	1.61 (inactive)	0.658	-0.615 (inactive)	0.101	0.341	-0.047	-0.169
O=C1NC(=O)C2C1C=CC(C(O)c1ccc(-c3ccccc3)s1)N2Nc1ccccn1 (stereo not given)	0.536	0.259	-0.0605	0.444	1.31	1.27	0.988	0.703 (inactive)	0.781	-0.191	0.189	-0.3 (inactive)	1.01 (inactive)	0.499 (inactive)	1.76	0.0076 (inactive)	0.129	-0.0414	0.418	-0.0085
CCC[C@@H]1C[C@@]1(CCC)[C@@H](NC(=O)c1ccco1)c1ccc(Cl)cc1	-0.0089	-0.441	-0.163	0.0059	-0.259	-0.656	-1.26	-0.632 (inactive)	0.161	-0.313	-1.25	0.349 (inactive)	-0.0896 (inactive)	0.194 (inactive)	-0.825	-1.1 (inactive)	-0.149	-0.174	-0.625	-0.165
